The supplement of paper PMC12067926

How the values were obtained:
Experiment in all cases: relative growth (AUC of 72 h growth curve relative to DMSO control, dAUC) (ratio); higher = more growth (less inhibition), active = hit call of the paper
Conditions in all cases: 20 µM;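 active = growth AUC significantly below the DMSO wells by Dunnett test; inactive = the rest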
[1] = tested on: Aeromonas 1 (Aeromonas sp. AE235)
In short: (§1)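 Isolates from Icelandic stream sediments and Silwood Park soil, along with whole sediment communities, were grown in Luria–Bertani medium to carrying capacity and diluted 1:100 into 96-well plates with each chemical at 20 µM (1% DMSO). A600 was measured hourly for 72 h, and values were averaged over three biological replicates. Relative growth (dAUC) is the spline-integrated growth-curve area over the mean of the DMSO controls.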

[2] = tested on: Aeromonas 2 (Aeromonas sobria)
In short: as §1

[3] = tested on: Aeromonas 3 (Aeromonas popoffii)
In short: as §1

[4] = tested on: Argrobacterium 1 (Agrobacterium sp.)
In short: as §1

[5] = tested on: Arthrobacter 1 (Arthrobacter humicola)
In short: as §1

[6] = tested on: Arthrobacter 2 (Arthrobacter humicola)
In short: as §1

[7] = tested on: Arthrobacter 3 (Arthrobacter sp.)
In short: as §1

Community 10 = tested on: Community 10
In short: as §1

Community 4 = tested on: Community 4
In short: as §1

Community 6 = tested on: Community 6
In short: as §1

Community 7 = tested on: Community 7
In short: as §1

Community 8 = tested on: Community 8
In short: as §1

Community 9 = tested on: Community 9
In short: as §1

[8] = tested on: Flavobacterium 1 (Flavobacterium glaciei)
In short: as §1

[9] = tested on: Flavobacterium 2 (Flavobacterium succinicans)
In short: as §1

[10] = tested on: Hymenobacter 1 (Hymenobacter glaciei)
In short: as §1

[11] = tested on: Microbacterium 1 (Microbacterium arborescens)
In short: as §1

[12] = tested on: Neobacillus 1 (Neobacillus soli)
In short: as §1

[13] = tested on: Oryzobacter 1 (Oryzobacter terrae)
In short: as §1

[14] = tested on: Paenibacillus 1 (Paenibacillus castaneae)
In short: as §1

Measured: relative growth

C/C(=N\C#N)N(C)Cc1ccc(Cl)nc1
inactive: [1] 0.986 | [2] 1.01 | [3] 1.04 | [4] 0.965 | [5] 1.03 | [6] 0.972 | [7] 0.973 | Community 10 1.15 | Community 4 1 | Community 6 1.05 | Community 7 1.02 | Community 8 1.05 | Community 9 0.986 | [8] 0.92 | [9] 1.02 | [10] 0.997 | [11] 0.997 | [12] 0.993 | [13] 1.07 | [14] 1.06

CCOP(=S)(OCC)Oc1nc(Cl)c(Cl)cc1Cl
inactive: [1] 1.05 | [2] 1 | [3] 1.06 | [4] 0.979 | [5] 1.04 | [6] 0.994 | [7] 1.08 | Community 10 0.928 | Community 4 0.974 | Community 6 0.953 | Community 7 0.998 | Community 8 1.02 | Community 9 1.06 | [8] 1.05 | [9] 0.996 | [10] 1.07 | [11] 0.991 | [12] 1.07 | [13] 1.04 | [14] 1.04

CCCC1COC(Cn2cncn2)(c2ccc(Cl)cc2Cl)O1 (stereo not given)
inactive: [1] 0.966 | [2] 0.949 | [3] 0.971 | [4] 0.999 | [5] 0.991 | [6] 0.797 | [7] 0.751 | Community 10 0.868 | Community 4 0.89 | Community 6 0.917 | Community 7 1.08 | Community 8 1 | Community 9 0.862 | [8] 0.937 | [9] 0.856 | [10] 0.937 | [11] 1.01 | [12] 0.88 | [13] 1.1 | [14] 0.935

O=C1c2ccccc2C(=O)N1SC(Cl)(Cl)Cl
inactive: [1] 1.04 | [2] 0.951 | [3] 0.992 | [4] 1.04 | [5] 1.04 | [6] 0.994 | [7] 1.1 | Community 10 0.818 | Community 4 0.962 | Community 6 0.721 | Community 7 0.943 | Community 8 0.913 | Community 9 1.01 | [8] 1.05 | [9] 0.983 | [10] 1.11 | [11] 1.02 | [12] 1.07 | [13] 0.988 | [14] 1.02

CCOCn1c(-c2ccc(Cl)cc2)c(C#N)c(Br)c1C(F)(F)F
inactive: [1] 0.988 | [2] 0.989 | [3] 1.01 | [4] 0.978 | [5] 1.14 | [6] 0.829 | [7] 0.987 | Community 10 0.934 | Community 4 1.07 | Community 6 0.99 | Community 7 1.06 | Community 8 1.05 | Community 9 1.03 | [8] 1.03 | [9] 0.988 | [10] 0.993 | [11] 0.996 | [12] 0.979 | [13] 1 | [14] 0.978

CCC(CC)Nc1c([N+](=O)[O-])cc(C)c(C)c1[N+](=O)[O-]
inactive: [1] 0.951 | [2] 0.973 | [3] 0.997 | [4] 0.993 | [5] 0.901 | [6] 0.884 | [7] 1.02 | Community 10 0.687 | Community 4 0.88 | Community 6 0.917 | Community 7 1.03 | Community 8 1.02 | Community 9 0.884 | [8] 1.03 | [9] 0.957 | [10] 0.926 | [11] 1.04 | [12] 0.918 | [13] 1.1 | [14] 0.933

O=C(NCCc1ncc(C(F)(F)F)cc1Cl)c1ccccc1C(F)(F)F
inactive: [1] 0.997 | [2] 0.977 | [3] 0.973 | [4] 1.13 | [5] 0.873 | [6] 0.931 | [7] 1.01 | Community 10 0.806 | Community 4 0.994 | Community 6 0.939 | Community 7 0.935 | Community 8 0.961 | Community 9 1.05 | [8] 0.987 | [9] 0.962 | [10] 0.995 | [11] 1.02 | [12] 0.981 | [13] 1.11 | [14] 0.935

O=[N+]([O-])/N=C1\NCCN1Cc1ccc(Cl)nc1
inactive: [1] 0.99 | [2] 0.99 | [3] 0.999 | [4] 0.959 | [5] 0.949 | [6] 1.06 | [7] 0.929 | Community 10 1.23 | Community 4 1.11 | Community 6 1.11 | Community 7 1.11 | Community 8 1.05 | Community 9 1.07 | [8] 0.997 | [9] 1.07 | [10] 1.14 | [11] 1 | [12] 1.06 | [13] 0.944 | [14] 1.15

CCC(C)c1ccccc1OC(=O)NC (stereo not given)
inactive: [1] 1 | [2] 0.975 | [3] 0.991 | [4] 1.06 | [5] 0.921 | [6] 1.08 | [7] 1.08 | Community 10 1.08 | Community 4 1.06 | Community 6 1.07 | Community 7 1.02 | Community 8 1.05 | Community 9 1.07 | [8] 1.11 | [9] 1.02 | [10] 0.856 | [11] 1.04 | [12] 1.06 | [13] 0.993 | [14] 1

CC[C@H]1CCC[C@H](O[C@H]2CC[C@H](N(C)C)[C@@H](C)O2)[C@@H](C)C(=O)C2=C[C@@H]3[C@@H](C=C(C)[C@@H]4C[C@@H](O[C@@H]5O[C@@H](C)[C@H](OC)[C@@H](OC)[C@H]5OC)C[C@@H]34)[C@@H]2CC(=O)O1.CC[C@H]1CCC[C@H](O[C@H]2CC[C@H](N(C)C)[C@@H](C)O2)[C@@H](C)C(=O)C2=C[C@H]3[C@@H]4C[C@H](O[C@@H]5O[C@@H](C)[C@H](OC)[C@@H](OC)[C@H]5OC)C[C@H]4C=C[C@H]3C2CC(=O)O1
inactive: [1] 0.972 | [2] 0.977 | [3] 0.979 | [4] 1.08 | [5] 0.832 | [6] 0.89 | [7] 0.999 | Community 10 0.772 | Community 4 0.855 | Community 6 0.699 | Community 7 1.36 | Community 8 0.95 | Community 9 0.711 | [8] 0.859 | [9] 0.951 | [10] 1.06 | [11] 0.985 | [12] 0.965 | [13] 1.14 | [14] 0.832

Cc1nnc(-c2ccccc2)c(=O)n1N
inactive: [1] 0.991 | [2] 0.975 | [3] 0.993 | [4] 1.03 | [5] 0.986 | [6] 0.946 | [7] 1.04 | Community 10 0.899 | Community 4 0.882 | Community 6 0.909 | Community 7 1.12 | Community 8 0.974 | Community 9 0.918 | [8] 0.963 | [9] 0.956 | [10] 0.868 | [11] 1.01 | [12] 0.937 | [13] 1.12 | [14] 0.905

CCOC(=O)OC1=C(c2cc(C)ccc2C)C(=O)N[C@]12CC[C@@H](OC)CC2
inactive: [1] 0.965 | [2] 0.981 | [3] 1.01 | [4] 1.03 | [5] 1.17 | [6] 1.03 | [7] 0.986 | Community 10 0.945 | Community 4 1.14 | Community 6 1.02 | Community 7 1.03 | Community 8 0.995 | Community 9 1.03 | [8] 1.08 | [9] 1.05 | [10] 0.987 | [11] 1.01 | [12] 1.09 | [13] 1.05 | [14] 1.01

CCCCCCCCCCCCNC(=N)N
inactive: [1] 0.94 | [2] 0.928 | [3] 0.97 | Community 7 0.993 | Community 8 0.788 | [9] 0.832 | [11] 0.881 | [12] 0.98 | [14] 0.893
active: [4] 0.233 | [5] 0.0065 | [6] 0.00389 | [7] 0.0063 | Community 10 0.505 | Community 4 0.501 | Community 6 0.407 | Community 9 0.294 | [8] 0.00294 | [10] 0.00418 | [13] 0.00315

Fc1ccc(Oc2ccnc3cc(Cl)cc(Cl)c23)cc1
inactive: [1] 1.01 | [2] 1.03 | [3] 1 | [4] 1.06 | [5] 0.954 | [6] 1.1 | [7] 1.08 | Community 10 0.887 | Community 4 0.987 | Community 6 0.935 | Community 7 0.843 | Community 8 1.01 | Community 9 1.03 | [8] 1.04 | [9] 1.01 | [10] 1.13 | [11] 0.999 | [12] 1.09 | [13] 1.01 | [14] 0.927

COP(=O)(NC(C)=O)SC (stereo not given)
inactive: [1] 1.02 | [2] 0.995 | [3] 0.998 | [4] 1.03 | [5] 0.984 | [6] 0.906 | [7] 1.05 | Community 10 0.781 | Community 4 1.01 | Community 6 0.892 | Community 7 0.831 | Community 8 0.99 | Community 9 1.03 | [8] 1.06 | [9] 0.982 | [10] 1 | [11] 1.01 | [12] 1.01 | [13] 1.04 | [14] 0.959
